Screens (PubChem BioAssay)
ARNT-TACC3 inh – disruptors of ARNT/TACC3 protein interaction, primary screen, biochemical, AlphaScreen, single concentration. Transforming acidic coiled-coil-containing protein 3 (Homo sapiens), Q9Y6A5. AlphaScreen His-ARNT PAS-B/GST-TACC3 binding, luminescence; TACC3 fragment carries E629A point mutation. inhibition, % at 9.99 µM. hit rate 0.66% among 390,000;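 active = mean inhibition of replicates at least 50% and at least half of replicates each reaching 50%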
DAGLB inhibitor – DAGLB lipase inhibitors, primary screen, biochemical, fluorescence, HTS. Diacylglycerol lipase-beta (Homo sapiens), Q8NCG7. HEK293T DAGLB membrane lysate, EnzChek fluorogenic substrate. inhibition, % at 5.17 µM. hit rate 0.059% among 340,000; in the data active = inhibition above about 34%
Target sequence (Q8NCG7 whole entry, looked up): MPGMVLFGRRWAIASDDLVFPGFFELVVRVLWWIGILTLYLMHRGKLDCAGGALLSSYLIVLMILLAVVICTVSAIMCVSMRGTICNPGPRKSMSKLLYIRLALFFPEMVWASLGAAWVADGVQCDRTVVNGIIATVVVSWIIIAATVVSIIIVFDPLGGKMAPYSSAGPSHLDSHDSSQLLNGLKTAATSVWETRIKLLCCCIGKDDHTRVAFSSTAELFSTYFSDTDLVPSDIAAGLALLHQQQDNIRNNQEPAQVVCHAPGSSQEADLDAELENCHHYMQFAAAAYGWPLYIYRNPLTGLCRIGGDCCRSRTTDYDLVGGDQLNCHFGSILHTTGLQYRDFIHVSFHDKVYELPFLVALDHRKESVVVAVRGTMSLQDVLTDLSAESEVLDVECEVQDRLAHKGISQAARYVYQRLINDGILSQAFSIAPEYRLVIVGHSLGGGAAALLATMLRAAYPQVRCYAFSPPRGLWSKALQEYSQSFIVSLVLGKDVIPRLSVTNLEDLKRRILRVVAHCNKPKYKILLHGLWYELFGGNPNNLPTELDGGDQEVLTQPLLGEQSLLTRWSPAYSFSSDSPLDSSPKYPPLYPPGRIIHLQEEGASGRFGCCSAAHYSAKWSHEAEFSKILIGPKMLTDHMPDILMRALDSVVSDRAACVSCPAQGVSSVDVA
NadD block – inhibitors of S. aureus NadD, primary screen, biochemical, colorimetric, uHTS; Nicotinate-nucleotide adenylyltransferase NadD (Staphylococcus aureus N315); purified NadD enzyme, colorimetric absorbance read-out; inhibition, % at 20 µM; hit rate 0.78% among 360,000; AID 602399, 2012; in the data active = inhibition above about 26%
Neddyl block – inhibitors of cullin neddylation, primary screen, biochemical, TR-FRET, uHTS, NAE and Ubc12 | inhibition, % at 25 µM | hit rate 0.58% among 360,000 | NEDD8-conjugating enzyme Ubc12 (Homo sapiens) + NEDD8-activating enzyme E1 regulatory … | AID 651699, 2012; in the data active = inhibition above about 36%
sPLA2-III inh – human group III sPLA2 inhibitors, primary screen, biochemical, QFRET, BODIPY PC-A2 liposome substrate | QFRET BODIPY PC-A2 liposome hydrolysis, fluorescence | AID 743126, 2013 | inhibition, % at 12.2 µM | Group 3 secretory phospholipase A2 (Homo sapiens), Q9NZ20 | hit rate 0.56% among 370,000;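 active = inhibition above mean plus 3 SD of compounds lying within the high and low control bounds, cut at about 19% in these data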
sPLA2 confirm – human group III sPLA2 inhibitors, confirmation, biochemical, QFRET, triplicate. shares compounds with sPLA2-III inh. recombinant hGIII-sPLA2, BODIPY PC-A2 QFRET fluorescence. inhibition, % at 12.2 µM. hit rate 34% among 2,000;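 active = mean inhibition across triplicates above the hit cutoff set in the earlier primary screen, cut at about 19% in these data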
535nm interf – 535nm fluorescence optical interference, confirmation, artefact control for HGIII-sPLA2 inhibitor project, biochemical, QFRET; BODIPY FL product fluorescence interference; inhibition, % at 12.2 µM; hit rate 8.5% among 2,000; shares compounds with sPLA2-III inh;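 active = average inhibition above the solvent-only control mean plus 3 SD, cut at about 6% in these data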
535nm interf DR – 535nm fluorescence optical interference, dose response, artefact control for HGIII-sPLA2 inhibitor project, biochemical, QFRET. shares compounds with sPLA2-III inh. BODIPY FL product fluorescence interference, cell-free. IC50, µM. 240 tested, under 10 active. AID 743455, 2014;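 active = IC50 at or below 10 µM; inactive = IC50 above 10 µM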
A number is an active result; . = inactive; / = no result given; ! = repeats disagree. Hits are enriched below; roughly 2% of the tested compounds scored in any of these assays.

SMILES | ARNT-TACC3 inh | DAGLB inhibitor | NadD block | Neddyl block | sPLA2-III inh | sPLA2 confirm | 535nm interf | others
C(=N\Nc1nc2ccccc2[nH]1)/c1cccc2cccnc12 | 61 | . | . | . | 37 | . | .
Cc1ccc(/C=N/n2c(-c3cccnc3)n[nH]c2=S)s1 | . | . | . | . | 28.0 | 19.3 | .
CCCCn1c(=O)nc2n(-c3ccc(Cl)cc3)c3ccccc3cc-2c1=O | . | . | . | . | 24.8 | . | .
Cc1c(Cl)c(C(=O)NNC(=S)Nc2ccccc2)nn1C | / | . | . | . | 29.0 | 46.5 | . | 535nm interf DR=.
Cc1ccc2c(c1)c1c3n2CCNC3CCC1 (configuration not stated) | . | . | . | . | 27 | 32 | . | 535nm interf DR=.
CO[C@@H]1CN(C)C(=O)c2ccc(NS(=O)(=O)c3cccc(C)c3)cc2OC[C@@H](C)N(Cc2cc(F)ccc2F)C[C@H]1C | . | / | / | / | / | / | /
COc1ccc(C(C)NC(=S)NC2CCCC2)cc1OC (configuration not stated) | . | . | . | . | . | / | /
C=CCN1C(=O)/C(=C\c2ccco2)C(C(=O)OC)=C1C | . | . | . | . | 21 | . | .
O=C(N/N=C/c1ccccn1)c1ccccc1 | . | . | . | . | . | / | /
COc1ccc(C#Cc2ccc3c(c2)[C@]2(C(=O)N3)[C@H](c3ccc(OCCO)cc3)N3[C@H](c4ccccc4)[C@H](c4ccccc4)OC(=O)[C@H]3[C@@H]2C(=O)N2CCCCCCC2)cc1 | . | / | / | / | / | / | /
CCn1c(-c2cc3c(C(F)(F)F)nn(C)c3s2)n[nH]c1=S | . | . | . | / | 20 | 34 | . | 535nm interf DR=.
CCCNC(=S)Nc1ccc(CC(=O)OC)cc1 | / | . | . | . | 24 | . | .
COc1ccc(CCNC(=O)C23CCC(C)(C(=O)C2=O)C3(C)C)cc1OC (configuration not stated) | . | . | . | . | . | / | /
C[C@H]1CN([C@@H](C)CO)C(=O)c2c(c3ccccc3n2C)-c2ccccc2CO[C@@H]1CN(C)C(=O)c1ccncc1 | . | / | / | / | / | / | /
Cc1nnsc1C(=O)N/N=C/c1ccccc1 | / | . | . | . | . | / | /
Cc1cc(=O)n2[nH]c(N)c(N=Nc3ccccc3)c2n1 | . | . | . | . | . | / | /
CCC1CCCCN1C(=S)NCc1ccccc1 (configuration not stated) | / | . | . | . | 24 | . | .
CCOC(=O)N1CCN(C(=O)C[C@H]2C[C@@]3(C(=O)OC)C(=C[C@H](C4CCCC4)O[C@@H]3C)N(Cc3ccc(Cl)cc3Cl)C2=O)CC1 | / | / | / | / | . | / | /
CS(=O)(=O)N1CCCC(C(=O)NCc2cccs2)C1 (configuration not stated) | . | . | . | . | 20.0 | . | .
CCCNC(=O)CN(c1cccc(F)c1)S(C)(=O)=O | . | . | . | . | 20 | . | .
Cc1ccccc1N(C(=O)c1snc(C(N)=O)c1N)C(C(=O)NCc1ccccc1)c1ccc(O)cc1 (configuration not stated) | . | . | . | . | . | / | /
C[n+]1cc2c3c(ccc2c2ccc4cc5c(cc4c21)OCO5)OCO3 | / | / | / | / | 47.7 | 45.7 | . | 535nm interf DR=.
O=C(Cc1ccccn1)NCC[C@H]1CC[C@H](NS(=O)(=O)c2ccc(F)cc2)[C@H](CO)O1 | . | / | / | / | / | / | /
CC(C)(C)Nc1nc(Cl)nc(NC(C)(C)C)n1 | . | . | . | . | 23 | . | .
COc1ccc(S(=O)(=O)N(C)C[C@@H]2OCCCC[C@H](C)Oc3ccc(NC(=O)Nc4c(C)noc4C)cc3C(=O)N([C@@H](C)CO)C[C@H]2C)cc1 | . | / | / | / | / | / | /
SMILES | ARNT-TACC3 inh | DAGLB inhibitor | NadD block | Neddyl block | sPLA2-III inh | sPLA2 confirm | 535nm interf | others
C[C@H](CO)N1C[C@H](C)[C@@H](CN(C)Cc2ccccc2)Oc2ccc(NC(=O)C3CCCCC3)cc2C1=O | . | / | / | / | / | / | /
CS/C(N)=N/N=C/c1c(O)ccc2ccccc12 | . | . | . | . | 23.1 | 27.7 | .
Cc1cc(C)c(O)c(-c2n[nH]c3c2C(c2cccc(O)c2)N(Cc2ccco2)C3=O)c1 (configuration not stated) | . | . | . | . | 23.8 | . | .
COc1ccc(-n2sc3c(c2=S)-c2cc(OC)ccc2NC3(C)C)cc1 | . | . | . | . | 27 | . | 8.1
Cc1ccc(Cn2cccc2C2=NC(C)CO2)cc1 (configuration not stated) | . | . | . | . | 21.5 | . | .
Cc1cccc(C)c1NC(=O)C(c1ccc(-c2ccccc2)cc1)n1c(=O)c(-c2ccco2)nc2ccccc21 (configuration not stated) | / | / | / | . | 20 | . | .
C[C@@H]1CN([C@@H](C)CO)S(=O)(=O)c2ccc(C#CC3CC3)cc2O[C@H]1CN(C)Cc1cccc(F)c1 | . | / | / | / | / | / | /
O=C(CN1CCN(C2CCCCC2)CC1)NCCC1=CCCCC1 | . | . | . | . | 20 | . | .
Cc1ccc(C)c(NC(=S)N/N=C/C(C)c2ccccc2)c1 (configuration not stated) | . | . | . | . | 21.5 | . | .
COc1ccc(NCc2ccccc2[N+](=O)[O-])cc1OC | . | . | . | . | . | / | /
Cc1cc(NS(=O)(=O)c2ccc(NC(=O)c3cc(-c4cccnc4)nc4ccc(Cl)cc34)cc2)no1 | . | . | . | . | . | / | /
OC[C@H]1[C@H](c2ccc(-c3ccccc3)cc2)[C@@H]2CN(CCC(F)(F)F)CCCCN12 | . | / | / | / | / | / | /
FC(F)(F)c1cc(-c2ccccc2)nc(N2CCCCCC2)n1 | . | . | . | . | 20 | . | .
COC(=O)c1ccc(/C=N/Nc2nc(-c3ccccc3)cs2)cc1 | . | . | . | . | . | / | /
S=c1[nH]nc(-c2ccc(Cl)cc2)n1CCCN1CCOCC1 | . | . | . | . | 20 | . | .
COc1ccc(C)cc1NCc1ccc([N+](=O)[O-])cc1 | . | . | . | . | 19 | . | .
COc1ccc(C2Nc3ccccc3C(=O)N2Cc2ccco2)cc1COc1ccc([N+](=O)[O-])cc1 (configuration not stated) | . | . | . | . | . | / | /
Cc1ccc(/C=N/n2c(C3CCCCC3)n[nH]c2=S)s1 | . | . | . | . | 22.0 | . | .
COc1ccc(NC(=O)Nc2cccc3c2O[C@@H](CN(C)C(=O)Nc2cccc4ccccc24)[C@H](C)CN([C@@H](C)CO)C3=O)cc1 | . | / | / | / | / | / | /
C[C@@H]1CCCCO[C@H](CN(C)S(=O)(=O)c2ccc(F)cc2)[C@@H](C)CN([C@@H](C)CO)C(=O)c2cc(NC(=O)CCCN(C)C)ccc2O1 | . | / | / | / | / | / | /
